HCV inh: qHTS Assay for Inhibitors of Hepatitis C Virus (HCV); Huh7.5.1 HCVcc-Cre infection, luciferase reporter, 44 h; Potency, µM (doses to about 41.8 µM), for inactives: at the top dose activity change, negative = inhibition, actives largely listed as inhibitors; 3.4% of 340,000 active; AID 651820, 2012; note: potency is the fitted concentration of half-maximal effect
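Infectious HCV cell culture screen: compound-treated cells (1,000/well, pre-plated 4 h) are infected with HCVcc-Cre at roughly 0.5 moi and grown 44 h. Infection is quantified by luciferase signal after 15 min substrate incubation at room temperature.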
Pf growth 48h: Primary qHTS for delayed death inhibitors of the malarial parasite plastid, 48 hour incubation | P. falciparum luciferase growth in erythrocytes, 48 h | Potency, µM (top dose mostly 28.7 µM), for inactives: top-dose activity change, negative = inhibition, usual class: inhibitors | 5.9% of 310,000 active; note: potency is the fitted concentration of half-maximal effect
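Luciferase-expressing P. falciparum in infected erythrocytes (2% hematocrit, 0.1% parasitemia final) in RPMI 1640/0.5% Albumax were exposed to compound for 48 hours at 37 C, 5% CO2; growth read as luminescence.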
HCMV antiviral: qHTS Assay for inhibitors of the human cytomegalovirus (HCMV); 4.5% of 410,000 active; activity change, negative = inhibition, % at 57.5 µM; AID 1259415, 2018; HFF cells, HCMV-luciferase reporter, 72 h; hits give low values; in the data active = activity change below about -60%; inconclusive = no clear call, values can overlap the other calls; inactive = above about -39%
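Two-dose cell screen: HFF monolayers treated with compounds and infected with luciferase-expressing HCMV at 1 PFU/cell, 72 h at 37C, then lysed for luciferase measurement.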
Pf growth 96h: Primary qHTS for delayed death inhibitors of the malarial parasite plastid, 96 hour incubation; P. falciparum luciferase reporter growth, 96 h; 6.9% of 320,000 active; AID 504834, 2011; Potency, µM (highest dose often 28.7 µM), without a hit: at the highest dose activity change, negative = inhibition, hits mostly inhibitors; note: potency is the fitted concentration of half-maximal effect
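Infected RBCs, 2% Hct / 0.05% parasitemia final; luciferase-reporter P. falciparum; cpd 96 h, 37 C, 5% CO2; luciferase detection reagent; luminescence.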
* = called active by the depositor; ? = inconclusive; / = not tested or not shown; [ ] = remark or other dose. Only some compounds are listed: those with a hit (about 13% of all), similar ones and a draw of the others. Unless noted, calls come from the whole dose curve; as a rule, active = well fitted inhibition curve with a large enough effect; inconclusive = small, poorly fitted or top-dose-only effect, or another doubt; inactive = no such curve, though single readings can be large or run the other way. % is set by controls: 0 for no effect and ±100 for the full control effect.

SMILES | HCV inh | Pf growth 48h | HCMV antiviral | Pf growth 96h
O=C(COC(=O)c1c2c(nc3ccccc13)CCCC2)Nc1ccc2c(c1)OCO2 | 5.62µM* | ? | -26.8 | 10.4µM*
CN1CCSc2ccc(C(=O)Nc3cc(F)ccc3F)cc21 | ? | 192.6% | 55.9 | 334.5%
COc1ccc2c3c(n(C)c2c1)[C@@H](CO)N(C(=O)c1ccncc1)CC31CCN(C(C)=O)CC1 | / | / | 9.2 | /
COc1ccc(CNC(=O)CCCN2C(=O)COc3ccc(C)cc32)cc1 | / | / | -14.9 | /
CCOc1ccccc1C(=O)N/N=C/c1coc2ccc(C)cc2c1=O | -2.7% | -3.2% | / | -7.2%
CC(=O)Nc1sc(-c2ccccc2)nc1-c1ccccc1 | 11.2µM* | 3.9% | -36.8 | 4.65µM*
Cc1ccc(S(=O)(=O)N2[C@@H](c3ccccc3F)C(C(=O)O)=CC[C@H]2c2ccc(Cl)c(Cl)c2)cc1 | 5.5% | ? | -18.1 | 11.7µM*
Cc1cc(C)c(S(=O)(=O)N2CCCCC2)cc1N(C)S(=O)(=O)c1ccc(Cl)cc1 | 31.6µM* | ? | ? | ?
CCOC(=O)c1cnc(-c2ccccc2)nc1Oc1ccccc1 | -19.3% | 17.9% | 11.0 | -24.7%
Cn1c(/N=C(\N)c2ccccc2)nc2ccccc21 | / | / | 208.2 | /
CCOC(=O)C1=C(c2cccc(Oc3ccccc3)c2)NC(=S)NC1C (stereo unspecified) | 8.91µM* | -28.2% | ? | /
Cc1ccc(S(=O)(=O)N2[C@@H](c3cccc(Cl)c3)C(C(=O)OC(C)(C)C)=CC[C@H]2c2cccc(Cl)c2)cc1 | / | / | 5.3 | /
CCOC(=O)C(C)Oc1ccc(=O)n(-c2ccccc2)n1 (stereo unspecified) | 9.0% | -2.5% | 41.0 | 1.85µM*
Cc1cc(C)cc(NC(=O)c2ncn(-c3ccccc3)n2)c1 | / | / | 47.7 | /
CCN(CC)C(=O)COc1ccc2c(c1)C(=O)CC(C)(C)O2 | 28.4% | -13.1% | 3.1 | 9.28µM*
C=C(C)COc1ccc(-c2nc(N)nc(C(F)(F)F)c2-c2ccc(OC)cc2)c(O)c1 | ? | 2.94µM* | -23.8 | 2.08µM*
CC(C)c1ccc(NC(=O)c2cc(S(=O)(=O)NCc3ccccc3Cl)ccc2F)cc1 | / | / | -81.6* | /
COc1ccc(-c2nc(CS(=O)(=O)CC(=O)NCCCc3ccccc3)c(C)o2)cc1 | ? | 16.4% | -18.4 | ?
COc1ccc(NS(=O)(=O)c2ccc3oc(Nc4ccc5c(c4)OCCO5)nc3c2)cc1 | 3.98µM* | -28.3% | -84.7* | -9.6%
Cc1ccc(Cn2c(CN3CCC(C(=O)NCc4ccccc4C)CC3)cc3ccccc32)cc1 | / | / | 19.0 | /
O=C(c1[nH]c(C(F)(F)F)nc1-c1ccccc1)N1CCN(c2ncccn2)CC1 | / | / | 6.5 | /
O=S(=O)(c1ccc2c(c1)C(O)c1ccccc1CC2)C(F)(F)F (stereo unspecified) | / | 7.38µM* | -5.6 | 3.29µM*
O=C(CCc1ccc(O)cc1)c1c(O)cc(O)cc1O | -22.0%[8.37 µM] | ? | -13.6 | ?
CCN(CC)C(=O)c1ccc(-c2ccccc2)cc1 | 16.1% | ? | -3.2 | ?
C=CCN(CC=C)CC(O)CN(c1cc([N+](=O)[O-])ccc1OC)S(=O)(=O)c1ccccc1 (stereo unspecified) | 12.3% | ? | -107.3* | 35.5%
SMILES | HCV inh | Pf growth 48h | HCMV antiviral | Pf growth 96h
COc1cccc(NC(=O)Nc2cccn(Cc3ccccc3)c2=O)c1 | ? | ? | -27.0 | 0.0%
CON(Cc1ccccc1)S(=O)(=O)c1ccccc1Br | / | / | 32.3 | /
O=c1cc[nH]c2ccc(Cl)cc12 | 4.9%[8.37 µM] | 23.2% | 16.2 | 0.9%
Nc1ccc(N(c2ccccc2)c2ccc(N)cc2)cc1 | 10µM* | ? | ? | -62.9%
O=C(NCCCN1CCOCC1)c1ccc(/C=C2\Oc3ccccc3N(Cc3ccccc3F)C2=O)cc1 | ? | -29.7% | 0.0 | 8.28µM*
Cc1cccc(NC(=O)Cn2cc(C(=O)C3CCCCC3)c3ccccc32)c1 | / | / | 5.4 | /
CCOC(=O)Nc1ccc2c(c1)N(C(=O)N(CC)CC)c1ccccc1CC2 | -19.5% | 11.7µM* | -8.5 | ?
Cc1cc(C)cc(OCC(=O)OC/C(O)=C(\C#N)c2nc3ccccc3[nH]2)c1 | 0.0% | 16.7% | -80.7* | 62.2%
COc1ccc(-c2cc(C(F)F)n3ncc(C(=O)N4CCc5ccccc5C4)c3n2)cc1 | ? | 3.6% | 1.4 | -13.0%
CCN(CC(=O)Nc1ccccc1OC)C(=O)c1ccc(NC(=O)c2cccs2)cc1 | ? | 7.38µM* | 0.0 | ?
C=CCNCCCOc1ccc(Cl)cc1Br | -24.7% | -15.3% | 1.6 | ?
COc1ccccc1C(=O)Oc1c(Sc2ccccc2)c(C)nn1C(C)(C)C | / | / | 27.0 | /
Cc1cc(C(=O)COc2cccnc2[N+](=O)[O-])c(C)n1-c1ccccc1F | -26.8% | 5.1% | -97.3* | 30.2%
O=C(NC1CC1)c1ccc2c(c1)N(Cc1ccccc1)CCS2 | -20.0% | -22.7% | -23.1 | 11.7µM*
O=C(C1CCCCN1S(=O)(=O)c1ccc(F)cc1)N1CCN(c2ccccc2F)CC1 (stereo unspecified) | 15.8% | -6.6% | 19.6 | 4.65µM*
Cc1ccc(S(=O)(=O)N(C)C)cc1NC(=O)C(C)Sc1ccccc1 (stereo unspecified) | -10.5% | 2.8% | -10.3 | ?
CN1C(=O)c2ccccc2N(C)C1c1ccc2c(c1)OCO2 (stereo unspecified) | -10.4% | 10.4µM* | -8.2 | -24.1%
c1cc2cc(CNc3nc(NCC4CC4)nc4ccsc34)ccc2o1 | / | / | -74.4* | /
CC(C)Cn1c(N)c(C(=O)COC(=O)c2cc(C3CC3)nc3ccccc23)c(=O)n(C)c1=O | ? | 5.22µM* | 15.1 | 11.7µM*
COc1ccc(C(C(=O)NC(C)(C)C)n2c(-c3ccc(-c4ccccc4)cc3)nc3ccccc32)cc1 (stereo unspecified) | / | / | 29.9 | /
CCOc1ccc(NC(=O)CN(C)C(=O)c2ccc(OCC3CCCO3)cc2)cc1OCC (stereo unspecified) | 0.6% | -7.9% | ? | -0.5%
c1ccc(-c2oc3ncnc(NCCN4CCOCC4)c3c2-c2ccccc2)cc1 | ? | ? | ? | 14.1%
O=C(N/N=C/C(Br)=C/c1ccccc1)c1ccncc1 | ? | 10.4µM* | ? | 14.7µM*
COc1ccccc1-c1csc(NC(=O)c2cc(-c3cccs3)nc3ccccc23)n1 | 10.5% | ? | ? | 7.38µM*
CS(=O)(=O)Cc1nc2ccccc2oc1=O | -19.5% | ? | 23.9 | 6.57µM*
COc1ccccc1C(=O)N=Nc1c(O)[nH]c2ccc([N+](=O)[O-])cc12 | -28.0% | 10.4µM* | 54.5 | ?
CNS(=O)(=O)c1cn(CC(=O)Nc2ccc(OC)c(Cl)c2)cc1S(=O)(=O)NC | / | / | 0.0 | /
Cc1ccc2cc(CN(CC3CCCO3)S(=O)(=O)c3cccc4nsnc34)c(=O)[nH]c2c1 (stereo unspecified) | 7.5% | 9.28µM* | 14.8 | -1.2%
